Assay outcomes deposited in PubChem by National Center for Advancing Translational Sciences (NCATS).
In the library only some 1.5% were active in any assay of this set; here they are far more common.
NPSR antag: blocks cAMP signaling of the human neuropeptide S receptor; Q6W5P4; CHO-NPSR cells, cAMP TR-FRET, antagonist mode; Potency, µM (series often up to 38.3 µM), without a hit: top-dose activity change, negative = inhibition, actives largely listed as inhibitors; 220,000 compounds, 1% hits; also: % is scaled to controls: 0 for no effect and ±100 for the full control effect; nearly all actives have a fitted effect of over 50% in size
Target sequence (Q6W5P4 whole entry, looked up): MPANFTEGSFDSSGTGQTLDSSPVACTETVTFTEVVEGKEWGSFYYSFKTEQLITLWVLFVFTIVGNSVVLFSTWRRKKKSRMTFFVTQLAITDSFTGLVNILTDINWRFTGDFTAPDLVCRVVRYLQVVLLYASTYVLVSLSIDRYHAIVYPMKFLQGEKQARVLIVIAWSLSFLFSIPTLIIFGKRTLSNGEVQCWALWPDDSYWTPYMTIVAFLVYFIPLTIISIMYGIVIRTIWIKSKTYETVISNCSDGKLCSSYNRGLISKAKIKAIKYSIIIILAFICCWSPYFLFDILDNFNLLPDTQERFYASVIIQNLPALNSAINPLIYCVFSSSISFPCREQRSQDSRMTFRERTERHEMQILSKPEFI
HTT cytoprotect: cytoprotection in Huntington HTT-Q103 PC12 cell model. PC12 HTT-Q103 induced, cytoprotection, ATP luminescence, 40 h. Potency, µM (doses to about 56.4 µM), for the others: cytoprotection (ATP increase), usual class: activators. 230,000 compounds, 0.14% hits. AID 1471; also: % of control where 0% means no effect; nearly all actives have a fitted effect of over 45% in size
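Readout: ATPlite luminescence (ATP level). Model: stable PC12, inducible Htt exon1 Q103-GFP. Inducer: tebufenozide, 100 nM final. Compounds: dose series. No G418 in medium.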
Lamin A splicing: changes lamin A minigene splicing in HeLa cells; HeLa LMNA splicing GFP/RFP minigene ratio, 48 h; Potency, µM (top dose mostly 46.1 µM), without a hit: top-dose ratio change, negative = inhibition, most hits filed as inhibitors; 200,000 compounds, 0.01% hits; AID 1487; active = well fitted inhibition curve with a large enough effect in the signal ratio, with a control signal flat, not every such curve was filed as active; inconclusive = small, poorly fitted or top-dose-only effect, or effect the other way, or a change in a side signal; the % refers to the signal ratio; also: % is scaled to controls: 0 for no effect and ±100 for the full control effect
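Read-out is the ratio of GFP to DsRed2 object intensity, acquired by 488 nm laser-scanning cytometry on HeLa lamin A-EGFP minigene reporter cells. Compound incubation 48 hrs at 37 °C in Opti-MEM with 2% FBS; DMSO 0.5% final.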
Epigenetic reg: regulators of epigenetic silencing causing reporter derepression in mouse cells | Potency, µM (series often up to 53.9 µM), inactives show at the highest dose GFP activation, actives largely listed as activators | 280,000 compounds, 0.2% hits | murine LDR cells, GFP reporter derepression, 30 h; also: % of control where 0% means no effect; nearly all actives have a fitted effect of over 60% in size
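Murine LDR cells carrying a silenced, genomically integrated CMV-driven GFP reporter were exposed to compound for 30 hours at 37 C. After PBS washes, GFP-positive cells (20–120 um objects) were counted by laser-scanning microplate cytometry.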
HttQ103 aggreg: mutant huntingtin aggregation inhibition; PC12 HttQ103-GFP aggregates, Acumen cytometry, 40 h; Potency, µM (top dose mostly 46.1 µM), for the others: top-dose activity change, negative = inhibition, actives largely listed as inhibitors; 220,000 compounds, 1.1% hits; AID 1688; also: % is scaled to controls: 0 for no effect and ±100 for the full control effect; nearly all actives have a fitted effect of over 60% in size
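Multiplexed with ATP-based cell death, this channel scores GFP aggregates in PC12 cells expressing inducible HTTex1-Q103-GFP. Induction used 100 nM tebufenozide; compounds were tested in concentration series.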
* marks the source's active call; other numbers are inactive results; [ ] = dose if it differs, or a comment. Unless noted, calls follow the shape of the dose curve; as a rule, active = well fitted curve in the direction sought with a large enough effect; inconclusive = small, poorly fitted or top-dose-only effect, or another doubt; inactive = no such curve, though single readings can be large; an effect the other way counts as inactive or inconclusive. Potency is read from the fitted curve at half-maximal effect.

For C=CCN1C(=O)N/C(=C/c2ccc(N3CCOCC3)o2)C1=O the results were NPSR antag -42.8%, Lamin A splicing inconclusive, Epigenetic reg 1.1% and HttQ103 aggreg 5.01µM*.
N#CC1=C(N)Oc2cc(O)c(C=Nc3ccccc3)cc2C1c1ccccc1 (configuration not stated) was read as NPSR antag inconclusive, HTT cytoprotect 6.7%[1.9 µM], Lamin A splicing inconclusive, Epigenetic reg 0.0% and HttQ103 aggreg 1.58µM*.
`Cc1[nH]c2ccccc2c1SCCNC(=O)c1ccc(Br)o1` gave NPSR antag -18.4%[46.1 µM], HTT cytoprotect -19.8%[10 µM], Lamin A splicing inconclusive, Epigenetic reg 6.0% and HttQ103 aggreg 25.1µM*.
Screening O=C(O)CCc1ccc(-c2ccccc2)n1-c1cccc(Br)c1 returned Epigenetic reg -1.9%.
For CC(C)(C)n1ncc(Oc2ccccc2[N+](=O)[O-])c(Cl)c1=O the results were NPSR antag 14.9%, Lamin A splicing inconclusive, Epigenetic reg -1.0% and HttQ103 aggreg 12.6µM*.
Screening N=c1n(CC(=O)c2ccc([N+](=O)[O-])cc2)c2ccccc2n1Cc1ccc(Cl)cc1 returned NPSR antag inconclusive, HTT cytoprotect -17.7%[10 µM], Lamin A splicing -3.9%, Epigenetic reg 15.8µM* and HttQ103 aggreg -8.2%.
`CCCOc1ccc(OCC(=O)c2[nH]c(C)c(C(C)=O)c2C)cc1` gave NPSR antag -1.9%[46.1 µM], HTT cytoprotect -5.5%, Lamin A splicing inconclusive, Epigenetic reg 0.0% and HttQ103 aggreg 8.91µM*.
Screening CCCCC(c1nnnn1C1CCCC1)N1CCN(C(=O)c2ccco2)CC1 (configuration not stated) returned NPSR antag -17.7%[46.1 µM], HTT cytoprotect -13.4%[10 µM], Lamin A splicing 3.3%, Epigenetic reg 1.0% and HttQ103 aggreg -13.9%.
c1ccc(C2=Nn3c(nnc3-c3cccnc3)SC2)cc1 was read as NPSR antag -2.6%[46.1 µM], HTT cytoprotect -24.8%[0.074 µM], Lamin A splicing 9.5%, Epigenetic reg -0.9% and HttQ103 aggreg 20.2%.
Cc1ccc(CN2C(=O)CN(C3CCCCCC3)C(=O)C2c2ccc(F)cc2)cc1 (configuration not stated) was read as Lamin A splicing -11.9%[46 µM] and Epigenetic reg 1.6%.
Screening Cc1ccccc1NC(=O)C1CCC(CNS(=O)(=O)c2ccc3c(c2)C(C)(C)C(=O)N3C)CC1 (configuration not stated) returned Epigenetic reg -0.1%.
Screening O=C(CC1Sc2ccc(C(F)(F)F)cc2NC1=O)Nc1ccc(Cl)c(C(F)(F)F)c1 (configuration not stated) returned Epigenetic reg 3.5%.
Screening CCOc1c2ccc(C(=O)NCc3cc(C(F)(F)F)cc(C(F)(F)F)c3)cc2nn1CCOC returned NPSR antag -10.7%[46.1 µM], HTT cytoprotect -0.8%, Lamin A splicing 10.9%, Epigenetic reg -1.9% and HttQ103 aggreg -18.5%.
`CCc1ccc(/C=C2\CN(CC)Cc3c2nc2ccccc2c3C(=O)O)cc1` gave NPSR antag -14.2%[46.1 µM], HTT cytoprotect -16.4%, Lamin A splicing 20.3%, Epigenetic reg 15.8µM* and HttQ103 aggreg inconclusive.
Screening CCN1/C(=C/c2ccc3cc(C)ccc3[n+]2CC)Sc2cc(C)c(C)cc21 returned NPSR antag inconclusive, HTT cytoprotect -63.6%[10 µM], Lamin A splicing inconclusive and Epigenetic reg 25.1µM*.
O=C(NCc1ccco1)c1cccn2c(=O)c3cc4ccccc4cc3nc12 was read as NPSR antag inconclusive, HTT cytoprotect -65.1%, Lamin A splicing 0.9%, Epigenetic reg 15.8µM* and HttQ103 aggreg -3.8%[9.22 µM].
Screening CCOC(=O)c1sc(=NC(=O)c2cccc(OC)c2)n(C)c1C returned NPSR antag 10µM*, HTT cytoprotect -13.0%, Lamin A splicing inconclusive, Epigenetic reg 2.1% and HttQ103 aggreg 11.1%.
Screening N#Cc1nc(-c2ccc(OCc3ccc(Cl)cc3)cc2)oc1NCc1cccnc1 returned NPSR antag -14.3%[46.1 µM], HTT cytoprotect -40.4%, Lamin A splicing 19.4%, Epigenetic reg 0.8% and HttQ103 aggreg -4.3%.
For CN1CC(O)C2=CC(=O)C(=O)C=C21 (configuration not stated) the results were HTT cytoprotect -58.8% and Epigenetic reg 0.8%.
Screening O=C(Nc1ccc(N2CCN(C(=O)c3ccccc3)CC2)c(Cl)c1)c1ccc(Br)o1 returned NPSR antag inconclusive, HTT cytoprotect -69.3%, Lamin A splicing inconclusive, Epigenetic reg -1.0% and HttQ103 aggreg 11.2µM*.
For Oc1ccc(CN2CCN(c3ccccc3)CC2)c2cccnc12 the results were NPSR antag -9.5%[46.1 µM], HTT cytoprotect 17.5%[10 µM], Lamin A splicing -15.1%, Epigenetic reg 3.55µM* and HttQ103 aggreg -30.8%.
`CCCCCCN(CCCCCC)C(=O)Cc1c(-c2ccc(Cl)cc2)[nH]c2ccc(Cl)cc12` gave HTT cytoprotect inconclusive and Epigenetic reg 1.1%.
For O=[N+]([O-])c1ccc(/C=C/C2=NN(c3ccccc3)C(c3ccco3)C2)cc1 (configuration not stated) the results were NPSR antag -11.3%, Lamin A splicing inconclusive, Epigenetic reg 0.794µM* and HttQ103 aggreg inconclusive.
`Cc1nc2scc(-c3ccc(C(C)(C)C)cc3)c2c(=O)n1N` gave NPSR antag -32.9%, HTT cytoprotect -76.5%, Lamin A splicing 10.1%[9.22 µM], Epigenetic reg -0.1% and HttQ103 aggreg inconclusive.
Screening C=C(C(C)=O)C(O)c1ccco1 (configuration not stated) returned Epigenetic reg 2.1%.
Screening O=C(Nc1nncs1)c1cc2c(s1)CCC2 returned NPSR antag -8.6%, HTT cytoprotect -83.2%, Lamin A splicing inconclusive, Epigenetic reg -3.4% and HttQ103 aggreg -15.9%.
`COc1ccc(CNC(=O)CSc2nc(-c3ccccc3)cc(-c3cccs3)c2C#N)cc1` gave NPSR antag 10µM*, HTT cytoprotect -36.4%, Lamin A splicing 10.3%, Epigenetic reg inconclusive and HttQ103 aggreg 8.9%[9.22 µM].
Screening O=C(O)c1cc(C(=O)O)c(-c2ccccc2)c(C(=O)O)c1 returned NPSR antag -0.3%[46.1 µM], HTT cytoprotect -8.1%, Lamin A splicing 3.2%, Epigenetic reg -1.1% and HttQ103 aggreg 7.0%.
`CCc1ccc(C2=NN(C(C)=O)C(c3ccco3)C2)cc1` (configuration not stated) gave NPSR antag -9.8%, HTT cytoprotect 6.7%, Epigenetic reg -2.4% and HttQ103 aggreg 6.5%.
CCCCN1C(=O)/C(=C/C=C2\Oc3ccccc3N2CC)SC1=S was read as NPSR antag 7.6%, HTT cytoprotect -6.4%[10 µM], Epigenetic reg 1µM* and HttQ103 aggreg inconclusive.
Cc1ccc(NC2=C/C(=N/S(=O)(=O)c3cccs3)c3ccccc3C2=O)cc1C was read as NPSR antag -7.5%, Lamin A splicing -4.7%, Epigenetic reg 0.0% and HttQ103 aggreg inconclusive.
Screening NNC(=O)CS(=O)(=O)Nc1ncccn1 returned HTT cytoprotect -6.0%[10 µM].
